Test results as given in PubChem BioAssay.
Active and inactive are the calls of the source.

What was measured:
[1] = adipocyte viability effects, profiling panel, cell-based, 3T3-L1 adipocytes, calcein-AM fluorescence, 48 h, basal (AID 1163); conditions: 3T3-L1 adipocytes viability, higher = more signal
[2] = HepG2 cell viability effects, profiling panel, calcein-AM fluorescence, 48 h, basal (AID 1164); conditions: higher = more signal
[3] = MM1S cell viability effects, profiling panel, calcein-AM fluorescence, 48 h, basal (AID 1165); conditions: higher = more signal;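 further: viability of MM1S multiple myeloma cells under basal unstimulated conditions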
[4] = basal RPMI8226 viability, no added stimulus, profiling panel, cell-based, calcein-AM fluorescence, 48 h, PK04 Diversity Set (AID 1166); conditions: RPMI8226 myeloma viability, higher = more signal;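 further: cells grown under basal conditions without added stimulus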
[5] = basal HepG2 mitochondrial membrane potential changes, profiling panel, cell-based, JC-1 fluorescence, 24 h, 100 nL compound (AID 1167); conditions: higher = more signal
[6] = basal 3T3-L1 adipocyte mitochondrial potential changes, profiling panel, cell-based, JC-1 fluorescence, 3T3-L1 adipocytes, 24 h, 100 nL compound (AID 1168); conditions: JC-1 mitochondrial fluorescence, higher = more signal, called active from +8 up or from −8 down
[7] = basal RPMI8226 mitochondrial membrane potential changes, profiling panel, cell-based, JC-1 fluorescence, 24 h, 100 nL compound (AID 1169); conditions: RPMI8226 myeloma, JC-1 mitochondrial potential fluorescence, higher = more signal
[8] = basal MM1S mitochondrial membrane potential changes, profiling panel, cell-based, JC-1 fluorescence, 24 h, 100 nL compound (AID 1170); conditions: higher = more signal
[9] = A549 lung cancer cell viability effects, profiling panel, resazurin fluorescence, 24 h, PK04 Diversity Set (AID 1171); conditions: higher = more signal, called active from +8 up or from −8 down
[10] = HepG2 liver cancer cell viability effects, profiling panel, resazurin fluorescence, 24 h, PK04 Diversity Set (AID 1172); conditions: higher = more signal
[11] = basal S. cerevisiae growth modulation, no modifier, primary screen, OD600, strain BY4716, 24 h, basal condition (AID 1173); conditions: OD600, 24 h, higher = more signal, called active from +8 up or from −8 down
[12] = MM1S myeloma cell viability, profiling panel, resazurin fluorescence, basal, 24 h, PK04 Diversity Set (AID 1174); conditions: higher = more signal, called active from +8 up or from −8 down;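 further: MM1S multiple myeloma cell line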
[13] = molecular target: Dihydroorotate dehydrogenase (quinone), mitochondrial (Plasmodium falciparum (isolate 3D7)) (UniProt Q08210); test: PfDHODH enzyme inhibitors, primary screen, biochemical, C-terminal His tag, absorbance 600 nm (AID 1175); conditions: DCIP absorbance 600 nm, higher = more signal, called active from +8 up or from −8 down;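 further: recombinant parasite enzyme with a five histidine tag at its C terminus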
Sequence of Dihydroorotate dehydrogenase (quinone), mitochondrial (Plasmodium falciparum (isolate 3D7)) (Q08210 whole entry, looked up): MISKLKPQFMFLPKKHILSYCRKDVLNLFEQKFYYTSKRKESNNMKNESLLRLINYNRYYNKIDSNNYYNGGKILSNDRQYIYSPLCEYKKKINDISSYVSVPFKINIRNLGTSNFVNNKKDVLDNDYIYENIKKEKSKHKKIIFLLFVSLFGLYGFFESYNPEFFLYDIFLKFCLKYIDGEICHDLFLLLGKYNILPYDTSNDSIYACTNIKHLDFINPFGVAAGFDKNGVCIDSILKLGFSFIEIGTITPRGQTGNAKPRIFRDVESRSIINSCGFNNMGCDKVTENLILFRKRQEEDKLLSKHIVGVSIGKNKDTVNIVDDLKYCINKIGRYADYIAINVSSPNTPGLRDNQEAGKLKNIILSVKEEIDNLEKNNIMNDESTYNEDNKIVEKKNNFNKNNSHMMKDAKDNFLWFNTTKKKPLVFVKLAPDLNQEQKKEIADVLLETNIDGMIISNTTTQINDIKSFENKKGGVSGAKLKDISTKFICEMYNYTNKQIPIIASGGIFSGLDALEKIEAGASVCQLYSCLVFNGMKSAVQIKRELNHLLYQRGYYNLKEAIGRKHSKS

[14] = S. cerevisiae RM11-1a growth modifiers, primary screen, strain RM11-1a, OD600, basal, 24 h (AID 1177); conditions: OD600, 24 h, higher = more signal, called active from +8 up or from −8 down;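 further: cultures grown under basal conditions with no added stressor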
[15] = E. coli acrAB mutant growth effects, primary screen, E. coli filamentation inducers, strain DRC39, OD650, 24 h (AID 1178); conditions: higher = more signal, called active from +8 up or from −8 down;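 further: growth measured as culture turbidity by optical density at 650 nm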
[16] = E. coli acrAB mutant growth effects, primary screen, E. coli filamentation inducers, strain DRC39, OD650, 48 h (AID 1179);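 further: screen aims at cell division blockers that make cells filament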; conditions: E. coli DRC39 delta-acrAB growth, higher = more signal, called active from +8 up or from −8 down
[17] = RPMI8226 myeloma cell viability, profiling panel, resazurin fluorescence, basal, 24 h, PK04 Diversity Set (AID 1180); conditions: higher = more signal;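 further: RPMI8826 multiple myeloma cell line at 5000 cells per well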
[18] = molecular target: E3 ubiquitin-protein ligase XIAP (Homo sapiens) (UniProt P98170); test: XIAP binders, primary screen, biophysical, small-molecule microarray, fluorescence 635 nm (AID 1181); conditions: small-molecule microarray binding, higher = more signal;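 further: score merges 667 nm emission and signal to noise over triplicate slides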
Sequence of E3 ubiquitin-protein ligase XIAP (Homo sapiens) (P98170 whole entry, looked up): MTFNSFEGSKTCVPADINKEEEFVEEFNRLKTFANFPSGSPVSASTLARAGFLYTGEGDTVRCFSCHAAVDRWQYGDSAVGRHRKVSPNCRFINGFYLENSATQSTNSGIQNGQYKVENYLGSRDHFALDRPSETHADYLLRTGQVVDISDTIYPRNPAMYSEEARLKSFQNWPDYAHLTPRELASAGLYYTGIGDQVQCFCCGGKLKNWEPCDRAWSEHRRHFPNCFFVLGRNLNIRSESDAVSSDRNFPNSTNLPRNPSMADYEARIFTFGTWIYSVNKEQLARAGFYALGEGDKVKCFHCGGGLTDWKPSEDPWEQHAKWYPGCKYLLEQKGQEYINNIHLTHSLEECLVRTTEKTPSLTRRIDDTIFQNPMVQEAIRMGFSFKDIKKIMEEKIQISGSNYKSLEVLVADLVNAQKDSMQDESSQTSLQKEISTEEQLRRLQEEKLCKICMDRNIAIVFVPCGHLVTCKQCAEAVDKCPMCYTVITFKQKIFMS

[19] = system: XIP peptide (Xip251-270) binding; test: small-molecule binders of XIP peptide, primary screen, biochemical, small-molecule microarray, fluorescence 635/667 nm, 0.1 µg/mL protein (AID 1182); conditions: fluorescent protein binding, 635 nm, higher = more signal, called active from +8 up or from −8 down
[20] = system: XIP peptide (Xip251-270); test: small-molecule binders of XIP peptide, primary screen, biochemical, small-molecule microarray, fluorescence 635/667 nm, 0.5 µg/mL protein (AID 1183); conditions: small-molecule microarray binding, fluorescence 635 nm; higher = more signal

| SMILES | z-score [1] | z-score [2] | z-score [3] | z-score [4] | z-score [5] | z-score [6] | z-score [7] | z-score [8] | z-score [9] | z-score [10] | z-score [11] | z-score [12] | composite z-score [13] | z-score [14] | z-score [15] | z-score [16] | z-score [17] | composite z-score [18] | composite z-score [19] | composite z-score [20] |
| --- | --- | --- | --- | --- | --- | --- | --- | --- | --- | --- | --- | --- | --- | --- | --- | --- | --- | --- | --- | --- |
| COC(=O)[C@@]1(CCC(=O)OC(C)(C)C)COC(c2ccc(OCCCO)cc2)=N1 | 1.52 | -0.528 | 0.203 | -0.0712 | -0.407 | -0.0189 (inactive) | 0.614 | 0.396 | 0.307 (inactive) | 0.863 | -1.27 (inactive) | 0.867 (inactive) | -0.402 (inactive) | -0.612 (inactive) | 2.83 (inactive) | 1.14 (inactive) | 1.1 | -0.217 | -0.191 (inactive) | -1.66 |
| C[N+](C)(C)CCCC[C@@H]1NC(=O)[C@H]2C[C@@H](C(=O)NCCCCCN)[C@@H](c3cccc(OCCO)c3)N2C1=O | 2.1 | -0.468 | -0.433 | -0.649 | 1.31 | 0.0454 (inactive) | -0.773 | 0.0601 | -0.156 (inactive) | -0.148 | -0.26 (inactive) | 1.53 (inactive) | -0.407 (inactive) | -0.286 (inactive) | 0.222 (inactive) | -0.0647 (inactive) | 0.729 | -0.163 | 0.713 (inactive) | 0.608 |
| O=C(NC1CC1)[C@@H]1c2ccccc2C(=O)N(Cc2ccccc2C(F)(F)F)[C@H]1c1ccc(CO)cc1 | 1.59 | 0.0356 | -0.124 | 0.702 | 1.26 | 0.387 (inactive) | -0.0417 | 0.65 | 1.99 (inactive) | 0.187 | -0.844 (inactive) | 1.55 (inactive) | 0.209 (inactive) | -0.615 (inactive) | 0.487 (inactive) | -0.152 (inactive) | 1.98 | -0.0848 | 0.62 (inactive) | 0.618 |
| C=CCNC(=O)[C@H]1[C@@H]2C(=O)O[C@@H](c3ccccc3)[C@@H](c3ccccc3)N2[C@@H](c2ccc(OCCO)cc2)[C@]12C(=O)Nc1ccc(C#CCCO)cc12 | 2.12 | 1.05 | 0.416 | 0.364 | 0.355 | 0.815 (inactive) | -0.307 | 0.128 | 0.865 (inactive) | -0.0836 | -0.0378 (inactive) | 0.806 (inactive) | 0.0436 (inactive) | 1.25 (inactive) | 0.645 (inactive) | 0.499 (inactive) | 1.28 | -0.0371 | 0.331 (inactive) | 0.81 |
| CC1CC/C=C\[C@H]2OC34C=CCN(C(C)C)C(=O)[C@H]3N(C(CO)C(C)C)C(=O)[C@@H]4C2C(=O)O1 (stereo not given in full) | 0.252 | -0.0224 | 1.4 | 0.652 | 0.686 | 1.39 (inactive) | -0.723 | 1.62 | 0.351 (inactive) | 0.788 | -0.718 (inactive) | 1.15 (inactive) | -1.87 (inactive) | -0.488 (inactive) | 1.36 (inactive) | 1.46 (inactive) | 0.838 | -0.194 | 0.0648 (inactive) | -1.15 |
| CN1C=C(C(=O)OCCS(C)(=O)=O)C(C(=O)OCCS(C)(=O)=O)=CC(CCCO)=CC1c1cccs1 (stereo not given) | 0.778 | 0.615 | 0.175 | -0.249 | 1.9 | 1.93 (inactive) | 0.0813 | 0.885 | 0.776 (inactive) | 0.666 | -3.06 (inactive) | 1.07 (inactive) | -4.08 (inactive) | -1.01 (inactive) | 1.26 (inactive) | 0.676 (inactive) | 0.602 | 0.0374 | -0.64 (inactive) | -0.254 |
| C[N+](C)(C)CCCC[C@@H]1NC(=O)[C@@H]2C[C@H](C(=O)NCCCCCNC(=O)CS)[C@H](c3ccc(O)cc3)N2C1=O | 1.09 | -0.792 | -0.982 | 0.027 | 2 | 0.385 (inactive) | 0.289 | -0.336 | 1.09 (inactive) | -0.122 | -1.15 (inactive) | 0.941 (inactive) | -1.15 (inactive) | -1.36 (inactive) | 0.513 (inactive) | 0.355 (inactive) | 1.55 | 0.0471 | 0.609 (inactive) | 0.184 |
| COc1ccc(C#Cc2ccc3c(c2)[C@]2(C(=O)N3)[C@H](c3ccc(O)cc3)N3[C@H](c4ccccc4)[C@H](c4ccccc4)OC(=O)[C@H]3[C@@H]2C(N)=O)cc1 | 1.39 | -4.79 | -3.41 | -4.61 | -2.81 | -0.0696 (inactive) | -1.32 | -1.66 | -1.62 (inactive) | -0.424 | -0.379 (inactive) | -6.51 (inactive) | 0.255 (inactive) | 1.47 (inactive) | 0.277 (inactive) | 0.464 (inactive) | -6.8 | 0.237 | 0.0982 (inactive) | 0.542 |
| C=C(COC)C(=O)CC[C@H](OC(=O)c1cccnc1)c1cccc(OCCO)c1 | 1.13 | -1.38 | -3.32 | -0.941 | 0.872 | 0.984 (inactive) | -0.169 | -0.615 | 0.633 (inactive) | 0.282 | -0.221 (inactive) | 0.839 (inactive) | -0.236 (inactive) | 1.61 (inactive) | 1.09 (inactive) | 0.757 (inactive) | -0.581 | 0.0792 | 0.804 (inactive) | -0.661 |
